How the values were obtained:
Assay in all cases: log2 ratio of Biotin-Ahx-Ub-VS probe labelling (fragment/DMSO); higher = less target engagement (more negative = stronger competition), active = hit call of the paper (q ≤ 0.05, log2 ratio ≤ -1)
Conditions in all cases: compound concentration: 200 uM; treatment time: 3 h
USP19 = biological target: T1, USP19 (UniProt O94966)
T1 sequence (whole entry): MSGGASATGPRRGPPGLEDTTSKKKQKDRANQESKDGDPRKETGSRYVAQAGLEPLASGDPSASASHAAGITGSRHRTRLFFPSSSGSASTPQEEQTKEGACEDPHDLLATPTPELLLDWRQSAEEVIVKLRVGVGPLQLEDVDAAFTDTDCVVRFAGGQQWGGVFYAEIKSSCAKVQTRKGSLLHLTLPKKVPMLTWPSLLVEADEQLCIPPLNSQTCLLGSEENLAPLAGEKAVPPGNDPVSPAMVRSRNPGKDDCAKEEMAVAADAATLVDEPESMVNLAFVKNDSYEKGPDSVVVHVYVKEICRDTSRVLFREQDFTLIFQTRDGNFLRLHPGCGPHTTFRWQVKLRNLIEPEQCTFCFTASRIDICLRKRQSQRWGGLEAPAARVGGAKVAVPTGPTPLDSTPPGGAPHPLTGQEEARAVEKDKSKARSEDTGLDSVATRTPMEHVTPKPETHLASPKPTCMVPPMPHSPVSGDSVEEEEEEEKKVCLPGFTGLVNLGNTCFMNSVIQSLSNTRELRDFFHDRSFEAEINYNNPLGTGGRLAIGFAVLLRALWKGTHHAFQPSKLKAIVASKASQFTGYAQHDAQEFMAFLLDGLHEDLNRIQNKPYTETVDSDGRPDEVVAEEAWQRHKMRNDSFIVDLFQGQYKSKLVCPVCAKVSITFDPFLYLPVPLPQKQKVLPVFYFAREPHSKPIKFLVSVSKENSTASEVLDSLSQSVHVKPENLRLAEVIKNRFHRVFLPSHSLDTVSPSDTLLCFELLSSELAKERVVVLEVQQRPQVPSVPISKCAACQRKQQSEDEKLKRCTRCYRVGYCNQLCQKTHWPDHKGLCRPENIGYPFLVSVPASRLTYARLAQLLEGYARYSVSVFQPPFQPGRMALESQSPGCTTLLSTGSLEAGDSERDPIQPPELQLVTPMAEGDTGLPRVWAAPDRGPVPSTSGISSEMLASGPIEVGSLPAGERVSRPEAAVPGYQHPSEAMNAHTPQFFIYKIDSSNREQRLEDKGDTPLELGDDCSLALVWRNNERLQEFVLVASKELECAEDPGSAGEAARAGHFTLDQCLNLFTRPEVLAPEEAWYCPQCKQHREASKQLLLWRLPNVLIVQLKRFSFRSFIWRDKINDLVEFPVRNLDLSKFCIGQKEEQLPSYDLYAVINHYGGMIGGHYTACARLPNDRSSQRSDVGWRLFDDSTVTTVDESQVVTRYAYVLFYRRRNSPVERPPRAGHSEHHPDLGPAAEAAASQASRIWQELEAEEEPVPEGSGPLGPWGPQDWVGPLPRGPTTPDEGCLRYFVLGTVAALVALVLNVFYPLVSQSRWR
In short: (§1)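 HEK293T lysate (495 µg per sample, in Tris/CHAPS/IGEPAL buffer with protease inhibitors) was treated in triplicate with fragment at 200 µM or with DMSO for 3 h. It was then treated with Biotin-Ahx-Ub-VS (0.5 µM final) for 1 h. Labelled DUBs were NeutrAvidin-enriched, digested with LysC and trypsin, and run by diaPASEF LC-MS/MS. Spectronaut label-free quantities were global-median-normalised. Values are average log2 ratios fragment/DMSO by unpaired t-test, using proteins with ≥2 unique peptides.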

USP24 = USP24 (UniProt Q9UPU5)
Chain of USP24 (Q9UPU5 whole entry): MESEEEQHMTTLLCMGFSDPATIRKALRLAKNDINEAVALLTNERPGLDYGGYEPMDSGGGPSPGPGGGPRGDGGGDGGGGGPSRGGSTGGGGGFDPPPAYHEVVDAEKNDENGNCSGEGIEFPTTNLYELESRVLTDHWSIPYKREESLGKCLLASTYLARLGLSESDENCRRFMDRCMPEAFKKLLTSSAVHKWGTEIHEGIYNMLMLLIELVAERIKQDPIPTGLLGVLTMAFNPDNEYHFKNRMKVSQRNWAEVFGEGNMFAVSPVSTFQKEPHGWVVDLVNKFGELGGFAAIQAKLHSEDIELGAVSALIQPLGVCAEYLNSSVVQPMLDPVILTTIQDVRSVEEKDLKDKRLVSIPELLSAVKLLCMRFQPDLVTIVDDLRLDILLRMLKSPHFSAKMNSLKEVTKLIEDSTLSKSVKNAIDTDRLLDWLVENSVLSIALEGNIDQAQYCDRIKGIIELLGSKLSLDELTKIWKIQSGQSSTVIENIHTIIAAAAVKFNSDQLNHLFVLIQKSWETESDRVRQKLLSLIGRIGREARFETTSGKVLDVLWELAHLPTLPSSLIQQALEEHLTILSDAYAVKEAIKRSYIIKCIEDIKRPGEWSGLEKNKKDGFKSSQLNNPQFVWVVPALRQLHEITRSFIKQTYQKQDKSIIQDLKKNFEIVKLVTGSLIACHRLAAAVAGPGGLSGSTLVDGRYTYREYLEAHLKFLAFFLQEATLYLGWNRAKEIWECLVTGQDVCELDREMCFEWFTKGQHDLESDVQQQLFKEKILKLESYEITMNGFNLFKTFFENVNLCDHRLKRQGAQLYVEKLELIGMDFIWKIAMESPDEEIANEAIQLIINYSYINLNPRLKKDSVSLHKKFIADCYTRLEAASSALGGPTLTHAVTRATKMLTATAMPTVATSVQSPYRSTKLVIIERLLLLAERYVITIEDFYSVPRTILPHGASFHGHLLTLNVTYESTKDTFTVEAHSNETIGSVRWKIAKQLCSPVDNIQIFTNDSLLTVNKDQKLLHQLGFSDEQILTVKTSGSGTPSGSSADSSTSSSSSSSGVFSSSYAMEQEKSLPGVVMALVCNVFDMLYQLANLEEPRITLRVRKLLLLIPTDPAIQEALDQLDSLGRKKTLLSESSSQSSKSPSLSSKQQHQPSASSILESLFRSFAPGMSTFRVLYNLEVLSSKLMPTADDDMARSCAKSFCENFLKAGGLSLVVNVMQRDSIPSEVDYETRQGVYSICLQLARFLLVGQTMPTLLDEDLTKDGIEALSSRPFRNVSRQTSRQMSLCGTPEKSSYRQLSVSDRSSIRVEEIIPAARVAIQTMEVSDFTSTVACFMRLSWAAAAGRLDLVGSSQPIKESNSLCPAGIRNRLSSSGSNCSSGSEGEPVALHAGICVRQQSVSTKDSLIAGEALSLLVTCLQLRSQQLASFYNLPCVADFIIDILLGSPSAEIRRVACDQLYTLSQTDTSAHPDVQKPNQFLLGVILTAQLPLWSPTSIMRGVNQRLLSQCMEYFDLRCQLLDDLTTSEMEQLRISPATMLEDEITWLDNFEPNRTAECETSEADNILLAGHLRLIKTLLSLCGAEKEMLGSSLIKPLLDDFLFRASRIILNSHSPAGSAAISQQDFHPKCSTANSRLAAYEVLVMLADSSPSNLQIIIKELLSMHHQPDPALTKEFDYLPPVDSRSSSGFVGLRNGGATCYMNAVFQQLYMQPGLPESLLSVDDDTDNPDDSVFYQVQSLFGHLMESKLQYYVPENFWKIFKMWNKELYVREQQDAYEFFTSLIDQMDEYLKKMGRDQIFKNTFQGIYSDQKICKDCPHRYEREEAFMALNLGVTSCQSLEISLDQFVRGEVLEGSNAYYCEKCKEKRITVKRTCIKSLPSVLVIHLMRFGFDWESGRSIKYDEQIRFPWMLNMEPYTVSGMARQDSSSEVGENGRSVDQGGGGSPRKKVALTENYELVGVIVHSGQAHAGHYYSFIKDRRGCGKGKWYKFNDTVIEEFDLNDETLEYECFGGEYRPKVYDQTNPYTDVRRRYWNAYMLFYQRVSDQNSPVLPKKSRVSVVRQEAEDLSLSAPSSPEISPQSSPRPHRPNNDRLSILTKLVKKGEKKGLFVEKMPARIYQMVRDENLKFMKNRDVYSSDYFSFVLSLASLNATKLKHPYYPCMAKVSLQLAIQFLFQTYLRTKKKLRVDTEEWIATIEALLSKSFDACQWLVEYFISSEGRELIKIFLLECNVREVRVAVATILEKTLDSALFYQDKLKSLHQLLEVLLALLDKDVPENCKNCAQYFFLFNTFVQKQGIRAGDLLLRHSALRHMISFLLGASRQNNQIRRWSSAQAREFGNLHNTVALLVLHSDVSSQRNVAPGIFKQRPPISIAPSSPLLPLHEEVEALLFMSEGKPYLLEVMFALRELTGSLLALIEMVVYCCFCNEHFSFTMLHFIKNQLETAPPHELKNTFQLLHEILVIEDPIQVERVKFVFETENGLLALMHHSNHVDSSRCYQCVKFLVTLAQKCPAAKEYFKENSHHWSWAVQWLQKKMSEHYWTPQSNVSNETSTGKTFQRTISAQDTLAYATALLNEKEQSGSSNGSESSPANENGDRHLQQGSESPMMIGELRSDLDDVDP
In short: as §1

USP25 = biological target: T2, USP25 (UniProt Q9UHP3)
T2 sequence (whole entry): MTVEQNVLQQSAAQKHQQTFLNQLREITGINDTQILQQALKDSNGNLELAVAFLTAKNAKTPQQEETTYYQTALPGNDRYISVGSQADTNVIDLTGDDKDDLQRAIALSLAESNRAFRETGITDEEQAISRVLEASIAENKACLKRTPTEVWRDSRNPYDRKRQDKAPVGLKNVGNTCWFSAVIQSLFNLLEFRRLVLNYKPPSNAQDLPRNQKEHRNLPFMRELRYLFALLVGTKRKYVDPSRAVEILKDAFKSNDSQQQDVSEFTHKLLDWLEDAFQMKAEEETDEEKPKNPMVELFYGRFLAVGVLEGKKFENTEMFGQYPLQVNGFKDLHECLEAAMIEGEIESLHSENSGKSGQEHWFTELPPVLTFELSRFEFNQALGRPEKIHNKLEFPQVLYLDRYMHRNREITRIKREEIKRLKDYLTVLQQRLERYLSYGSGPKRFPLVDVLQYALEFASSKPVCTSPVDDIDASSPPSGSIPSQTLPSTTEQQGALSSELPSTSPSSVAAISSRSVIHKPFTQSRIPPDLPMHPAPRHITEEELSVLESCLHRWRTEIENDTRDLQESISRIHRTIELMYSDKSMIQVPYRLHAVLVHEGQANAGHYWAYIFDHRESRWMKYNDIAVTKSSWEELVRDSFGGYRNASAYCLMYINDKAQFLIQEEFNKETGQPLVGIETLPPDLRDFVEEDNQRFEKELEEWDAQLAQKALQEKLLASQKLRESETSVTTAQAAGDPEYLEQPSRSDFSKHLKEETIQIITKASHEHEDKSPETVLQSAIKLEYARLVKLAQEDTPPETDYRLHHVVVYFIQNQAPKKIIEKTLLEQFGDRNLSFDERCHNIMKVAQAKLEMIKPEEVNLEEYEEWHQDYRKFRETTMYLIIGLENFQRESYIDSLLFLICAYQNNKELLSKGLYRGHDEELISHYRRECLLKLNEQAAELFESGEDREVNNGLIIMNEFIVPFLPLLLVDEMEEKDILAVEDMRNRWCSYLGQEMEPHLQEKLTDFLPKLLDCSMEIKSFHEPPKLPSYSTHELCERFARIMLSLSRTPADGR
In short: as §1

USP28 = biological target: T3, USP28 (UniProt Q96RU2)
T3 sequence (whole entry): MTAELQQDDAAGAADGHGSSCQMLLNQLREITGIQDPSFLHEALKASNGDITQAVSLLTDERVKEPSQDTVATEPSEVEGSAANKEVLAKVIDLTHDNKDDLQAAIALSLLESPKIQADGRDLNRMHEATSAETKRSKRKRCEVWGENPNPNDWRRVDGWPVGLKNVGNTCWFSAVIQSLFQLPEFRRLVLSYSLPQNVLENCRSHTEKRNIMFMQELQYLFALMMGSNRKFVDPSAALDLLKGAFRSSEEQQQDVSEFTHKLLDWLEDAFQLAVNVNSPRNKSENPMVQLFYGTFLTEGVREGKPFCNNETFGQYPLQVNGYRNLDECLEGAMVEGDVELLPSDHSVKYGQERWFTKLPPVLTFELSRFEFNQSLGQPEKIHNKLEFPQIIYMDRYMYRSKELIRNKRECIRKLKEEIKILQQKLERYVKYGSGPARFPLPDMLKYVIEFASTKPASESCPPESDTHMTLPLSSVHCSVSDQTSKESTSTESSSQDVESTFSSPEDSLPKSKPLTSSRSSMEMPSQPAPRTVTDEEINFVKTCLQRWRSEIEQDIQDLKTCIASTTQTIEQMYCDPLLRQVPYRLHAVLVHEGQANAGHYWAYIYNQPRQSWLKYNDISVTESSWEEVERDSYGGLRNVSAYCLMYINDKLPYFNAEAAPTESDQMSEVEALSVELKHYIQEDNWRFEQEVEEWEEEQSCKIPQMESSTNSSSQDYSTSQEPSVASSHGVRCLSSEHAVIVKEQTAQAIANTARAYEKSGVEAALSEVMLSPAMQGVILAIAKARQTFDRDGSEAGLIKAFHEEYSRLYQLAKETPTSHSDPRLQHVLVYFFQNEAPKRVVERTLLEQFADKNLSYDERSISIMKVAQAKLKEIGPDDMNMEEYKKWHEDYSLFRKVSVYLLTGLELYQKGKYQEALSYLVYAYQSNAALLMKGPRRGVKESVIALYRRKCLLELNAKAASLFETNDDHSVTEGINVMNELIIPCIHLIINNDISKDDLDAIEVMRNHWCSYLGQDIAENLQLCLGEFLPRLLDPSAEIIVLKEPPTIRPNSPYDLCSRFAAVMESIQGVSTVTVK
In short: as §1

Measured: log2 ratio of Biotin-Ahx-Ub-VS probe labelling

NC(=O)C1CCCCN1C(=O)CCl (centres undefined)
inactive: USP19 -0.231 | USP24 -0.241 | USP25 -0.267 | USP28 -0.652

Source: the supplement of paper PMC11732987, “Enantioselective OTUD7B fragment discovery through chemoproteomics screening and high-throughput optimisation” (Communications Chemistry, 2025)
